Our source for the Potency values is PubChem BioAssay (NCATS).

Common to all, as to assay: qHTS profiling for inhibitors of Plasmodium falciparum proliferation (AID 504749); further: nearly all actives have a fitted effect of over 60% in size
What all share (details): P. falciparum in erythrocytes, SYBR Green DNA, 72 h; series mostly up to 28.7 µM
For orientation: Quantitative high-throughput screening tests each substance at several concentrations.

For one assay, the system named is CP217. The method, boiled down:
(§1)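 Three-day growth assay of blood-stage parasites in erythrocytes (0.3% parasitemia, 2.5% hematocrit) at 37 C, 5% CO2, quantified by SYBR Green DNA staining after overnight detergent lysis.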

The next assay concerns CP237. The method, boiled down:
as §1

The next assay relates to CP238. The method, boiled down: as §1
The test system of another assay is CP247. The method, boiled down:
as §1

The next assay relates to CP250. The essentials: as §1
Another assay relates to CP252. The essentials:
as §1

For a further assay, the system named is CP256. The essentials:
as §1

Another assay concerns CP260. The method, boiled down:
as §1

In a further assay the test system is CP262. The essentials: as §1
For the next assay, the system named is CP265. The essentials:
as §1

In a further assay the test system is CP266. The essentials:
as §1

The next assay has as its system CP268. The essentials:
as §1

For another assay, the system named is CP269. The method, boiled down:
as §1

The subject of another assay is CP286. The method, boiled down:
as §1

A further assay deals with CP291. The method, boiled down:
as §1

The next assay deals with CP297. The method, boiled down:
as §1

The subject of a further assay is CP305. The essentials: as §1
A further assay has as its system CP315. The method, boiled down: as §1
The test system of the next assay is CP325. The method, boiled down: as §1
The subject of the next assay is CP329. The essentials:
as §1

Structures are written as SMILES. Records with an inconclusive call do not appear. The source made the active and inactive calls. The call rests on the fitted dose curve; in most records, active means well fitted inhibition curve with a large enough effect; inconclusive means small, poorly fitted or top-dose-only effect; inactive means flat fitted curve, though single readings scatter.
Potency means the concentration at half of the fitted maximal effect.

For the compound `Cc1cnc(C(=O)NCCc2ccc(S(=O)(=O)NC(=O)NC3CCCCC3)cc2)cn1`, the Potency entry with CP217, in the assay with CP237, in the assay with CP238, in the assay with CP247, in the assay with CP250 and with CP252 was “inactive” throughout. For the same compound, the Potency result in the assay on CP256, with CP260, with CP262, with CP265, with CP266 and in the assay on CP268 was “inactive” in each case. Also, the Potency entry with CP269, in the assay with CP286, in the assay on CP291, in the assay with CP297, with CP305 and in the assay with CP315 was “inactive” each time. Besides, the Potency entry with CP325 and in the assay on CP329 was “inactive” each time.
For the compound `O=c1c(-c2ccc(O)cc2)coc2cc(O)cc(O)c12`, the Potency result with CP217, with CP237, with CP238, in the assay on CP247, with CP250 and with CP252 was “inactive” throughout. In addition, the Potency result with CP256, in the assay with CP260, with CP262, in the assay on CP265, in the assay on CP266 and with CP268 was “inactive” each time. The Potency entry with CP269, in the assay with CP286, with CP291, in the assay with CP297, in the assay with CP305 and in the assay on CP315 was “inactive” throughout. The Potency entry in the assay with CP325 and in the assay on CP329 was “inactive” in each case.
Take `COc1ccc2[nH]cc(CCNC(C)=O)c2c1`: the Potency result in the assay on CP217, in the assay on CP237, in the assay on CP238, in the assay with CP247, with CP250 and in the assay on CP252 was “inactive” each time. Moreover, the Potency result in the assay with CP256, in the assay on CP260, with CP262, with CP265, in the assay on CP266 and with CP268 was “inactive” in each case. Besides, the Potency entry in the assay on CP269, with CP286, with CP291, in the assay with CP297, in the assay on CP305 and in the assay with CP325 was “inactive” throughout. Besides, the Potency result in the assay on CP329 is “inactive”.
`CC(=O)OCC(CCn1cnc2cnc(N)nc21)COC(C)=O`: the Potency result with CP217, with CP237, in the assay with CP238, in the assay with CP247, with CP250 and in the assay with CP252 was “inactive” throughout. Also, the Potency result in the assay on CP256, in the assay with CP260, in the assay with CP262, with CP265, in the assay on CP268 and in the assay with CP269 was “inactive” in each case. In addition, the Potency result in the assay with CP286, in the assay on CP291, in the assay with CP297, with CP305, in the assay on CP315 and in the assay with CP325 was “inactive” throughout. Also, the Potency result in the assay with CP329 is “inactive”.
Regarding `O=C(c1ccc(OCCN2CCCCC2)cc1)c1c(-c2ccc(O)cc2)sc2cc(O)ccc12`, the Potency in the assay on CP237 was 3.55 µM (active); in the assay on CP247, 7.08 µM (active); in the assay with CP260, 3.16 µM (active); in the assay on CP268, 10.7 µM (active); in the assay on CP286, 3.55 µM (active); in the assay on CP297 it was 12 µM (active). In addition, the Potency in the assay with CP315 is 19 µM (active). The Potency result with CP262 is “inactive”.
For the compound `CN(C)CCCN1c2ccccc2CCc2ccc(Cl)cc21`, the Potency result in the assay with CP238, in the assay on CP247, with CP250, with CP252, with CP265 and with CP268 was “inactive” in each case. Also, the Potency result with CP305, in the assay with CP315, in the assay on CP325 and in the assay on CP329 was “inactive” each time.
With `Nc1c2c(nc3ccccc13)CCCC2`, the Potency entry in the assay on CP217, with CP238, in the assay with CP250, in the assay with CP252, in the assay with CP266 and in the assay with CP315 was “inactive” in each case.
For the compound `O=c1c(O)c(-c2ccc(O)c(O)c2)oc2cc(O)cc(O)c12`, the Potency was 7.08 µM (active) with CP247 and 11.2 µM (active) in the assay with CP286. The Potency result in the assay with CP266 was “inactive”.
`CC(C)NCC(O)COc1ccc(CCOCC2CC2)cc1` (stereo unspecified): the Potency result in the assay on CP217, in the assay on CP237, with CP238, in the assay with CP247, with CP250 and in the assay with CP252 was “inactive” throughout. Also, the Potency entry with CP256, in the assay on CP262, with CP266, with CP268, with CP286 and in the assay with CP291 was “inactive” throughout. Moreover, the Potency result in the assay with CP297, with CP305, with CP315, in the assay with CP325 and in the assay on CP329 was “inactive” throughout.
As for `CC[C@@]1(O)C(=O)OCc2c1cc1n(c2=O)Cc2cc3c(CN(C)C)c(O)ccc3nc2-1`, the Potency is 8.91 µM (active) with CP237; 4.47 µM (active) in the assay on CP250; 6.31 µM (active) in the assay with CP260; 6.31 µM (active) with CP265; 5.62 µM (active) with CP286; 4.78 µM (active) in the assay with CP291. The Potency with CP297 is 7.57 µM (active); with CP329, 6.75 µM (active). For the same compound, in the assay with CP266, the Potency result is “inactive”.
Take `OCCN1CCN(CCCN2c3ccccc3Sc3ccc(C(F)(F)F)cc32)CC1`: the Potency with CP217 is 10 µM (active); in the assay on CP237 it was 12.6 µM (active); with CP238 it was 8.91 µM (active); with CP247, 11.2 µM (active); in the assay on CP250, 12.6 µM (active); in the assay on CP252 it was 10 µM (active). Besides, the Potency is 3.16 µM (active) in the assay on CP256; 7.94 µM (active) in the assay on CP260; 5.36 µM (active) in the assay on CP262; 11.2 µM (active) with CP265; 13.5 µM (active) in the assay with CP268; 6.01 µM (active) in the assay on CP269. Also, the Potency in the assay with CP286 was 2.51 µM (active); with CP291, 8.49 µM (active); in the assay on CP305, 9.53 µM (active); with CP315 it was 12 µM (active); in the assay on CP325, 6.75 µM (active); in the assay on CP329, 13.5 µM (active).
Consider `CC(C)(Oc1ccc(C2CC2(Cl)Cl)cc1)C(=O)O` (stereo unspecified), for which the Potency result in the assay with CP217, in the assay on CP237, with CP238, with CP247, in the assay on CP250 and in the assay with CP252 was “inactive” each time. The Potency result in the assay on CP256, in the assay on CP260, in the assay on CP265, in the assay on CP266, in the assay with CP268 and in the assay with CP269 was “inactive” each time. The Potency result in the assay on CP286, in the assay on CP291, in the assay on CP297, in the assay on CP305, with CP315 and in the assay with CP325 was “inactive” in each case. Also, the Potency result in the assay on CP329 was “inactive”.
As to `CC#C[C@]1(O)CC[C@H]2[C@@H]3CCC4=CC(=O)CCC4=C3[C@@H](c3ccc(N(C)C)cc3)C[C@@]21C`, the Potency in the assay with CP217 was 11.2 µM (active); in the assay with CP237, 11.2 µM (active); with CP247 it was 8.91 µM (active); in the assay on CP268 it was 16.9 µM (active); in the assay on CP269 it was 13.5 µM (active); in the assay with CP291, 16.9 µM (active). The Potency in the assay on CP297 and in the assay with CP305 was 12 µM (active) throughout.
Consider `CNCCCC12CCC(c3ccccc31)c1ccccc12`, for which the Potency entry with CP217, in the assay with CP238, with CP247, in the assay with CP250, with CP252 and in the assay on CP256 was “inactive” throughout. For the same compound, the Potency result in the assay on CP262, in the assay on CP266, with CP268, with CP305, in the assay with CP315 and with CP325 was “inactive” throughout. Besides, the Potency entry in the assay on CP329 was “inactive”.
On to `CC(C)C(=O)Nc1ccc([N+](=O)[O-])c(C(F)(F)F)c1`, for which the Potency entry in the assay with CP217, in the assay with CP237, in the assay on CP238, in the assay on CP250, in the assay on CP252 and in the assay on CP256 was “inactive” throughout. Moreover, the Potency result in the assay with CP260, in the assay with CP262, in the assay on CP265, with CP266, with CP268 and in the assay on CP269 was “inactive” throughout. For the same compound, the Potency result in the assay on CP286, with CP291, in the assay with CP297, with CP305, in the assay on CP315 and with CP325 was “inactive” in each case. Besides, the Potency entry in the assay on CP329 was “inactive”.
For the compound `O=c1[nH]cc(F)c(=O)[nH]1`, the Potency with CP247 was 8.91 µM (active). For the same compound, the Potency entry with CP262 and in the assay on CP266 was “inactive” throughout.
On to `CN(Cc1cnc2nc(N)nc(N)c2n1)c1ccc(C(=O)N[C@@H](CCC(=O)O)C(=O)O)cc1`, for which the Potency in the assay with CP237 was 0.1 µM (active); in the assay with CP250, 0.178 µM (active); in the assay on CP260, 0.158 µM (active); with CP286, 0.158 µM (active). Also, the Potency result in the assay with CP252, with CP262, with CP266, in the assay on CP268, in the assay with CP269 and in the assay on CP291 was “inactive” in each case. Also, the Potency result with CP297, in the assay on CP305, in the assay with CP315, with CP325 and in the assay on CP329 was “inactive” each time.
